# Calls of active or inactive are those of the source. Unless noted, how the calls were made is not given here.
# Key:
# [1] = anti-His antibody binders, primary screen, artefact control for SMM control protein annotation, biochemical, small-molecule microarray, 635 nm fluorescence (AID 1128); settings: anti-His Alexa647 antibody binding, higher = more signal;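 further: score merges feature fluorescence with signal-to-noise for each printed compound spot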
# [2] = tested on: Human papillomavirus type 1a E7 protein (residues 1-88); assay: HPV1a E7 small-molecule binders, primary screen, biochemical, small-molecule microarray, residues 1-88, 635 nm (AID 1129); settings: small-molecule microarray binding, fluorescence 635 nm; higher = more signal
# [3] = biological target: Focal adhesion kinase 1 (Homo sapiens) (UniProt Q05397); assay: small-molecule microarray binders of FAK, primary screen, biochemical, 635/667 nm fluorescence, BSA, DTT (AID 1130); settings: PTK2 binding, 635 nm fluorescence, higher = more signal;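 further: composite of spot emission at 667 nm and signal to noise over triplicate slides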
# Sequence of Focal adhesion kinase 1 (Homo sapiens) (Q05397 whole entry, looked up): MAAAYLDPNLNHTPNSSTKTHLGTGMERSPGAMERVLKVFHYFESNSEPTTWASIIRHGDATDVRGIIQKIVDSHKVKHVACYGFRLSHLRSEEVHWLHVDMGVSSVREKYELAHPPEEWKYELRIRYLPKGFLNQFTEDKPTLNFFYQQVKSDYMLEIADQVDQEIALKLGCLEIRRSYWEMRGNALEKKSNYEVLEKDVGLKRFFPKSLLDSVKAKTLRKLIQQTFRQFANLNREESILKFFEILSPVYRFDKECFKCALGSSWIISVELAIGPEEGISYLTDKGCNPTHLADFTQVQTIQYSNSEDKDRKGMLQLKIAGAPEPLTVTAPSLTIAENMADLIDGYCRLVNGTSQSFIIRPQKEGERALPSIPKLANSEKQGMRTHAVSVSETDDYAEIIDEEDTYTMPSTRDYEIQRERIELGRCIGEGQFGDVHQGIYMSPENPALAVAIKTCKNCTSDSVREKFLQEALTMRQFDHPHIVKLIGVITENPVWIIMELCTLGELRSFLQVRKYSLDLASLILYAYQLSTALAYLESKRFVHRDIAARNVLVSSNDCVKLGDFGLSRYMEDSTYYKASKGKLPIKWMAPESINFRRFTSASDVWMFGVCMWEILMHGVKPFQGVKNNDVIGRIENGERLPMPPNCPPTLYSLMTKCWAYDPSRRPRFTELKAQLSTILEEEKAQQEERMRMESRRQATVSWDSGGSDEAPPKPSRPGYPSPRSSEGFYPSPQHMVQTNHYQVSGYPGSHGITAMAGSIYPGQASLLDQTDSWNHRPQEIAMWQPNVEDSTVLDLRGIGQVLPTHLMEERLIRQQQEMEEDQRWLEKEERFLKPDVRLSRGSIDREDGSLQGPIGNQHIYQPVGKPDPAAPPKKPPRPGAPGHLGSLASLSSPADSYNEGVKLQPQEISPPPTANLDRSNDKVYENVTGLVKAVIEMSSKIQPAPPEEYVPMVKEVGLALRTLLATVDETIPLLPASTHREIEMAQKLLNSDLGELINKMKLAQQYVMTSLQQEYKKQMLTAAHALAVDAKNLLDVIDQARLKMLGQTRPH
# [4] = tested on: Fibrinogen (Alexa647-labelled); assay: fibrinogen binders on compound microarrays, profiling panel, artefact control for SMM control-protein annotation, biochemical, small-molecule microarray, 635/667 nm fluorescence (AID 1131); settings: fibrinogen-A647 binding fluorescence, higher = more signal;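 further: z-score merges 667 nm fluorescence with per-spot signal-to-noise over triplicate slides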
# [5] = biological target: Follistatin (Homo sapiens) (UniProt P19883); assay: follistatin binders on small-molecule microarrays, primary screen, biochemical, small-molecule microarray, 635/667 nm fluorescence (AID 1132); settings: FST binding, 635 nm fluorescence, higher = more signal
# Sequence of Follistatin (Homo sapiens) (P19883 whole entry, looked up): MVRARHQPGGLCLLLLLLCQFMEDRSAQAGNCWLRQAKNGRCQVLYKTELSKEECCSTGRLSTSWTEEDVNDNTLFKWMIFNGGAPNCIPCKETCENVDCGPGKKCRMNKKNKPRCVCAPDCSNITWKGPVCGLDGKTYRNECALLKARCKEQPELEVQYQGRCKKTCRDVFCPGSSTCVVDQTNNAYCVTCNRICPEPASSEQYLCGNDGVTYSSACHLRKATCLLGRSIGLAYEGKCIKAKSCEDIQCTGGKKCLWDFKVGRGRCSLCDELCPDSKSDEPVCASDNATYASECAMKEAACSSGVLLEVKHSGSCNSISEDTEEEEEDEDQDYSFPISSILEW
# [6] = biological target: Fibroblast growth factor 2 (Homo sapiens) (UniProt P09038); assay: FGF2 binders on small-molecule microarrays, primary screen, biochemical, small-molecule microarray, 635/667 nm fluorescence (AID 1133); settings: small-molecule microarray binding, FGF2, fluorescence 635/667; higher = more signal
# Sequence of Fibroblast growth factor 2 (Homo sapiens) (P09038 whole entry, looked up): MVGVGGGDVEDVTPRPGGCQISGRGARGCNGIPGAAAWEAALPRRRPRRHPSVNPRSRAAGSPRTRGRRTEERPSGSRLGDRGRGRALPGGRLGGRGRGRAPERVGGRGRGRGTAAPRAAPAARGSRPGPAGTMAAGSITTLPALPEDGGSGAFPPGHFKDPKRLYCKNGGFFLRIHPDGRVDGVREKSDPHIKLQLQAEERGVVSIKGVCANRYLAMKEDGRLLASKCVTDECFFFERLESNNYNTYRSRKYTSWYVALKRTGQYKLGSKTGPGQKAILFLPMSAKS
# [7] = mitochondrial membrane potential change in A549 cells, profiling panel, cell-based, JC-1 fluorescence, basal, 24 h, 100 nL (AID 1138); settings: higher = more signal;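 further: A549 lung adenocarcinoma cells under basal conditions with no added stimulus; test concentration not given here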
# Lefty1 = Lefty1 binders on small-molecule microarrays, primary screen, biochemical, small-molecule microarray, 635/667 nm fluorescence (AID 1139); settings: small-molecule microarray binding, fluorescence 635/667; higher = more signal
# [8] = tested on: wheat germ agglutinin (Triticum aestivum), Alexa647-labelled; assay: wheat germ agglutinin binders on compound microarrays, profiling panel, artefact control for SMM control-protein annotation, biochemical, small-molecule microarray, 635/667 nm fluorescence (AID 1140); settings: WGA-A647 binding, 635 nm fluorescence, higher = more signal;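 further: score merges 667 nm feature emission with signal to noise over triplicate slides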
# [9] = biological target: Luciferin 4-monooxygenase (Photinus pyralis) (UniProt P08659); assay: firefly luciferase enzyme inhibitors, primary screen, biochemical, luminescence, purified enzyme, 2006 set (AID 1141); settings: SteadyGlo luminescence, 30 min, higher = more signal, called active from +8 up or from −8 down;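 further: cell-free assay with purified firefly luciferase at 100 ng per well in PBS; test concentration not given here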
# Sequence of Luciferin 4-monooxygenase (Photinus pyralis) (P08659 whole entry, looked up): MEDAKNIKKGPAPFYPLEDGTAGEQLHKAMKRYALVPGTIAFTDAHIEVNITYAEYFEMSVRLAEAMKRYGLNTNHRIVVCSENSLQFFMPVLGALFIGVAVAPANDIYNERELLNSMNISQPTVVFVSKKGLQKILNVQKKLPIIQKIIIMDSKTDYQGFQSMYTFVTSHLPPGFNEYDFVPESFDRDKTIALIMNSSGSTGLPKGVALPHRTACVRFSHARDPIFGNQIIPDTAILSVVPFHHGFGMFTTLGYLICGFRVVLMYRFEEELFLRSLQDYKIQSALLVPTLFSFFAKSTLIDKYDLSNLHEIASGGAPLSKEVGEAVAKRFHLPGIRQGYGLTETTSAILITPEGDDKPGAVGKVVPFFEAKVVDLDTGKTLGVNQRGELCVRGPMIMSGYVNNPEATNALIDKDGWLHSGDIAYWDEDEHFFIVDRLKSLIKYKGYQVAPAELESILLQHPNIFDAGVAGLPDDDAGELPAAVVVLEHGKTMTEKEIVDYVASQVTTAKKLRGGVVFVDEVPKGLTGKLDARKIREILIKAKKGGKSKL
# [10] = tested on: Wnt5a (protein binding on small-molecule microarray); assay: Wnt5a binders on small-molecule microarray, primary screen, biophysical, 635/667 nm fluorescence (AID 1142); settings: 635 nm fluorescence, higher = more signal;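 further: fluorescence read at 667 nm with signal to noise per printed feature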
# [11] = cell viability in Huh7 cells, primary screen, cytotoxicity control for HCV replication inhibitor project, CellTiter-Glo luminescence, basal, 48 h (AID 1143); settings: Huh7 HCV replicon, higher = more signal, called active from +8 up or from −8 down;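 further: Huh7 hepatoma cells carrying a hepatitis C replication reporter with no stimulus; test concentration not given here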
# [12] = P. aeruginosa biofilm formation inhibitors, primary screen, PAO1 strain, BacTiter-Glo luminescence, LB-PBS (AID 1144); settings: 12 h, higher = more signal
# [13] = CREB reporter modulators without forskolin, primary screen, cell-based, PC12, CRE-LacZ reporter, unstimulated (AID 1145); settings: no forskolin, luminescence, 4.5 h, higher = more signal, called active from +8 up or from −8 down
# [14] = CREB reporter modulators under forskolin, primary screen, cell-based, PC12, CRE-LacZ reporter, forskolin-stimulated (AID 1146); settings: luminescence, 4.5 h, higher = more signal, called active from +8 up or from −8 down;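 further: PC12 cells with 6xCRE LacZ reporter stimulated by forskolin 10 µM; beta-galactosidase reporter signal reflecting CREB driven transcription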
# [15] = biological target: Streptavidin (Streptomyces avidinii) (UniProt P22629); assay: streptavidin binders on small-molecule microarray, primary screen, artefact control for SMM compound annotation, biophysical, 635/667 nm fluorescence (AID 1147); settings: streptavidin binding, higher = more signal;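 further: signal reflects streptavidin binding to arrayed compounds as a control protein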
# Sequence of Streptavidin (Streptomyces avidinii) (P22629 whole entry, looked up): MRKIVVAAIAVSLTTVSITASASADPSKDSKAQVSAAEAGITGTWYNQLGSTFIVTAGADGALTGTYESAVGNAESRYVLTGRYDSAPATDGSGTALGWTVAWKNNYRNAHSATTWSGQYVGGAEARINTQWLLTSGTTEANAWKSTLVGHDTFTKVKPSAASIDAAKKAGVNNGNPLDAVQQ
# [16] = small-molecule binders of probe aInhba, primary screen, biochemical, small-molecule microarray, 635/667 nm fluorescence (AID 1148); settings: higher = more signal;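 further: score merges 667nm spot fluorescence with signal-to-noise for antibody binding to printed compounds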
# Torsin-1A (Homo sapiens) [17] = biological target: Torsin-1A (Homo sapiens) (UniProt O14656); assay: torsin A binders from cell lysate, primary screen, small-molecule microarray, wild-type, 635/667 nm (AID 1149); settings: COS7 hTOR1A-WT lysate, 635 nm fluorescence, higher = more signal
# Sequence of Torsin-1A (Homo sapiens) (O14656 whole entry, looked up): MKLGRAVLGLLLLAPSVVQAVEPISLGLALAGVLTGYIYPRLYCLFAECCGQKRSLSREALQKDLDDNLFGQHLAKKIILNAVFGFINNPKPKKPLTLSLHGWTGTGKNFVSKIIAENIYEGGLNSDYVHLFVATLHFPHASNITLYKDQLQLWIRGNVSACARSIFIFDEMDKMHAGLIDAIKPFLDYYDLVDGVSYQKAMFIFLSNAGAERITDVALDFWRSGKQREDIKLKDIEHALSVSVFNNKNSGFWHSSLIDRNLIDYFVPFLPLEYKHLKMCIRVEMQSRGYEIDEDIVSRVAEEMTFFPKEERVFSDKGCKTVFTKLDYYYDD
# Torsin-1A (Homo sapiens) [18] = biological target: Torsin-1A (Homo sapiens) (UniProt O14656); assay: small-molecule binders of mutant TOR1A in lysate, primary screen, cell lysate, small-molecule microarray, COS7 lysate, 635/667 nm fluorescence (AID 1150); settings: COS7 hTOR1A mutant lysate, 635 nm fluorescence, higher = more signal;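 further: score pools 667 nm emission and signal to noise measuring lysate protein binding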
# [19] = tested on: Sonic hedgehog protein (Shh); assay: small-molecule binders of Shh protein, primary screen, biochemical, small-molecule microarray, 635/667 nm fluorescence (AID 1151); settings: small-molecule microarray binding, 635 nm fluorescence; higher = more signal;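 further: Shh protein binding to compounds spotted on small-molecule microarray slides; score combines spot fluorescence intensity with signal-to-noise across triplicate slides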
SMILES,composite z-score [1],composite z-score [2],composite z-score [3],composite z-score [4],composite z-score [5],composite z-score [6],z-score [7],composite z-score (Lefty1),composite z-score [8],z-score [9],composite z-score [10],z-score [11],z-score [12],z-score [13],z-score [14],composite z-score [15],composite z-score [16],composite z-score (Torsin-1A (Homo sapiens) [17]),composite z-score (Torsin-1A (Homo sapiens) [18]),composite z-score [19]
COC(=O)[C@H](Cc1ccccc1)N1CC(/C=C/C2CC2)=C[C@H]1[C@H](O)Cc1ccccc1,-0.0173,0.921,0.437,0.667,0.582,0.526,-0.267,0.545,0.958,-0.807 (inactive),-0.0412,-2.83 (inactive),0.954 (inactive),2.1 (inactive),18.9 (active),0.626,-0.0523,0.211,0.188,0.593
CC(C)C[C@@H]1NC(=O)[C@@H]2C[C@H](C(=O)NCCCCN(C)C)[C@H](c3cccc(OCCO)c3)N2C1=O,-0.421,-0.46,0.392,-1.81,0.787,0.549,-0.57,0.24,0.779,0.857 (inactive),-0.179,-0.193 (inactive),-1.25 (inactive),-0.817 (inactive),0.645 (inactive),-0.911,0.0108,0.352,0.718,1.24
CCCCCCc1nc(C2CC2)cc2c1[Si](C(C)C)(C(C)C)O[C@H]2c1ccccc1,-0.523,-0.873,0.0181,-0.675,0.0915,0.248,-0.911,1.05,-0.127,0.747 (inactive),-0.0368,0.086 (inactive),-0.0699 (inactive),0.134 (inactive),0.128 (inactive),0.147,0.0319,0.338,0.378,1.59
NC(=O)NCC#Cc1ccc2c(c1)[C@]1(C(=O)N2)[C@H](C(=O)O)[C@H]2C(=O)O[C@H](c3ccccc3)[C@H](c3ccccc3)N2[C@@H]1c1ccc(OCCO)cc1,0.894,0.643,0.116,0.57,1.18,0.239,-0.765,0.183,0.553,-2.23 (inactive),0.0755,-0.175 (inactive),-0.015 (inactive),-0.195 (inactive),-0.746 (inactive),1.15,-0.102,-0.0721,0.588,0.135
O=C1O[C@@H](c2ccccc2)[C@@H](c2ccccc2)N2[C@@H](c3ccc(O)cc3)[C@]3(C(=O)Nc4ccc(C#CC5=CCCCC5)cc43)[C@@H](C(=O)NC[C@H](O)c3ccccc3)[C@H]12,0.219,1.19,0.134,0.925,1.45,1.69,-0.945,0.907,1,-1.38 (inactive),0.361,-3.48 (inactive),-1.16 (inactive),-0.0246 (inactive),-0.199 (inactive),0.212,0.0833,0.675,0.677,1.48
O=C1OCC=C[C@H]2OC34C=CCN(c5ccc(Cl)cc5)C(=O)[C@H]3N(CCO)C(=O)[C@@H]4[C@@H]12 (stereo not given in full),0.745,-0.658,-0.588,-1.36,-1.12,-1.06,0.805,-0.78,-0.729,-0.386 (inactive),-0.649,0.168 (inactive),3.17 (inactive),0.601 (inactive),-0.663 (inactive),-1.02,-0.26,-0.846,-1.84,-0.889
CC(=O)NCCCC[C@@H]1NC(=O)[C@H]2C[C@@H](C(=O)NCCCC[N+](C)(C)C)[C@@H](c3cccc(OCCO)c3)N2C1=O,1.57,-0.416,0.191,0.231,1.47,1.85,0.584,1.71,0.552,-1.42 (inactive),0.975,-1.62 (inactive),0.481 (inactive),-0.667 (inactive),0.451 (inactive),-0.296,0.0031,1.07,2.34,2.18
C=CC[C@]1(C(=O)O)COC(c2ccc(OCCCO)cc2)=N1,1.53,0.205,-0.0931,0.219,0.372,-0.105,0.0454,0.378,0.342,-0.497 (inactive),-0.0405,0.543 (inactive),-0.852 (inactive),1.46 (inactive),0.123 (inactive),-0.447,-0.103,-0.0985,0.338,0.0518
C#CCN([C@@H](Cc1ccc(O)cc1)C(=O)OC)[C@@H](/C=C/C1CC1)[C@H](O)Cc1ccccc1,0.241,-0.968,-0.0524,-0.519,0.814,-0.0354,-1.6,0.618,-0.55,-0.0396 (inactive),-0.595,-5.26 (inactive),0.709 (inactive),16.1 (active),1.17 (inactive),-0.492,-0.128,-0.541,-0.12,0.825
COCCOC(=O)N1C(=O)[C@@]2(c3cc(C#CC4=CCCCC4)ccc31)[C@H](c1ccc(OCCO)cc1)N1[C@H](c3ccccc3)[C@H](c3ccccc3)OC(=O)[C@H]1[C@@H]2C(=O)N1CCN(c2ncccn2)CC1,0.433,1.15,0.067,0.574,1.29,0.692,-1.27,0.853,0.5,-2.01 (inactive),0.323,-1.24 (inactive),1.04 (inactive),0.212 (inactive),-0.674 (inactive),0.0363,0.0649,0.767,0.501,0.772
O=C1O[C@@H](c2ccccc2)[C@@H](c2ccccc2)N2[C@@H](c3ccc(O)cc3)[C@]3(C(=O)Nc4ccc(C#CC5(O)CCCCCC5)cc43)[C@@H](C(=O)NC[C@H](O)c3ccccc3)[C@H]12,0.326,0.899,0.551,0.151,-0.538,-0.322,-1.31,-0.218,0.297,0.27 (inactive),0.0895,-1.42 (inactive),-0.144 (inactive),-0.606 (inactive),-0.448 (inactive),-0.508,-0.0221,0.0581,-0.135,0.217

# From PubChem BioAssay
